Data as given in article PMC3315485, “Probing the Informational and Regulatory Plasticity of a Transcription Factor DNA–Binding Domain”.
Residue numbers refer to the chain shown, from its start.

How the values were obtained:
Experiment in all cases: MITOMI; MITOMI, 295 K (22 C); buffer, salt and pH not stated in the material; high values mean tight binding
Conditions in all cases: protein: ivt; label: fluorescent; dsDNA, one strand shown
[1] = target: T1, MarA wild type (WQR) (Escherichia coli, UniProt P0ACH5 1-127)
T1 sequence: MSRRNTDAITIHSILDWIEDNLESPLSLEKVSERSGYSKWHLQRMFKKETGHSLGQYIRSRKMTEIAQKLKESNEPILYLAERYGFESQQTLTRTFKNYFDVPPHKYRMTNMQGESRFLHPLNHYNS
Method in brief: (§1)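 Association constants were determined by MITOMI and are expressed for each site relative to the site with the highest affinity for the same protein variant. The MarA protein variants were made with the RTS E. coli HY kit by in vitro transcription and translation and labelled through addition of tRNA-lys-bodipy-fl. Testing covered 64 synthesized mar binding site variants, with fluorescence read on Genepix at 295K.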

[2] = target: T2, MarA RQR (Escherichia coli, UniProt P0ACH5 1-127, W40R)
T2 sequence: T1 sequence with W40R
Method in brief: as §1

[3] = target: T3, MarA RTR (Escherichia coli, UniProt P0ACH5 1-127, W40R;Q43T)
T3 sequence: T1 sequence with W40R, Q43T
Method in brief: as §1

[4] = target: T4, MarA SAR (Escherichia coli, UniProt P0ACH5 1-127, W40S;Q43A)
T4 sequence: T1 sequence with W40S, Q43A
Method in brief: as §1

[5] = target: T5, MarA TRR (Escherichia coli, UniProt P0ACH5 1-127, W40T;Q43R)
T5 sequence: T1 sequence with W40T, Q43R
Method in brief: as §1

Row | Sequence | binding signal [1] | binding signal [2] | binding signal [3] | binding signal [4] | binding signal [5]
1 | ATGCGTCGTTTTGCTAAAT | 0.26 Ka relative to the best site of the variant | 0.144 Ka relative to the best site of the variant | 0.153 Ka relative to the best site of the variant | 0.552 Ka relative to the best site of the variant | 0.435 Ka relative to the best site of the variant
2 | ATGAACCGTTTTGCTAAAT | 0.224 Ka relative to the best site of the variant | 0.104 Ka relative to the best site of the variant | 0.204 Ka relative to the best site of the variant | 0.776 Ka relative to the best site of the variant | 0.379 Ka relative to the best site of the variant
3 | ATGAGGCGTTTTGCTAAAT | 0.283 Ka relative to the best site of the variant | 0.103 Ka relative to the best site of the variant | 0.212 Ka relative to the best site of the variant | 0.726 Ka relative to the best site of the variant | 0.475 Ka relative to the best site of the variant
4 | ATGTGTCGTTTTGCTAAAT | 0.284 Ka relative to the best site of the variant | 0.132 Ka relative to the best site of the variant | 0.231 Ka relative to the best site of the variant | 0.282 Ka relative to the best site of the variant | 0.424 Ka relative to the best site of the variant
5 | ATGGTTCGTTTTGCTAAAT | 0.203 Ka relative to the best site of the variant | 0.13 Ka relative to the best site of the variant | 0.189 Ka relative to the best site of the variant | 0.805 Ka relative to the best site of the variant | 0.368 Ka relative to the best site of the variant
6 | ATGGGACGTTTTGCTAAAT | 0.34 Ka relative to the best site of the variant | 0.136 Ka relative to the best site of the variant |  | 0.498 Ka relative to the best site of the variant | 0.361 Ka relative to the best site of the variant
7 | ATGTCGCGTTTTGCTAAAT | 0.426 Ka relative to the best site of the variant | 0.635 Ka relative to the best site of the variant | 0.353 Ka relative to the best site of the variant | 0.219 Ka relative to the best site of the variant | 0.463 Ka relative to the best site of the variant
8 | ATGGTACGTTTTGCTAAAT | 0.294 Ka relative to the best site of the variant | 0.124 Ka relative to the best site of the variant | 0.222 Ka relative to the best site of the variant | 0.797 Ka relative to the best site of the variant | 0.39 Ka relative to the best site of the variant
9 | ATGATCCGTTTTGCTAAAT | 0.22 Ka relative to the best site of the variant | 0.117 Ka relative to the best site of the variant | 0.175 Ka relative to the best site of the variant | 0.872 Ka relative to the best site of the variant | 0.466 Ka relative to the best site of the variant
10 | ATGGCACGTTTTGCTAAAT | 1 Ka relative to the best site of the variant | 0.647 Ka relative to the best site of the variant | 0.432 Ka relative to the best site of the variant | 0.741 Ka relative to the best site of the variant | 0.392 Ka relative to the best site of the variant
11 | ATGAAACGTTTTGCTAAAT | 0.124 Ka relative to the best site of the variant | 0.0424 Ka relative to the best site of the variant | 0.323 Ka relative to the best site of the variant | 0.852 Ka relative to the best site of the variant | 0.36 Ka relative to the best site of the variant
12 | ATGCGCCGTTTTGCTAAAT | 0.223 Ka relative to the best site of the variant | 0.154 Ka relative to the best site of the variant | 0.178 Ka relative to the best site of the variant | 0.602 Ka relative to the best site of the variant | 0.457 Ka relative to the best site of the variant
13 | ATGACGCGTTTTGCTAAAT | 0.362 Ka relative to the best site of the variant | 0.33 Ka relative to the best site of the variant | 0.382 Ka relative to the best site of the variant | 0.905 Ka relative to the best site of the variant | 0.302 Ka relative to the best site of the variant
14 | ATGCATCGTTTTGCTAAAT | 0.317 Ka relative to the best site of the variant | 0.112 Ka relative to the best site of the variant | 0.186 Ka relative to the best site of the variant | 0.449 Ka relative to the best site of the variant | 0.422 Ka relative to the best site of the variant
15 | ATGTTACGTTTTGCTAAAT | 0.288 Ka relative to the best site of the variant | 0.135 Ka relative to the best site of the variant | 0.177 Ka relative to the best site of the variant | 0.202 Ka relative to the best site of the variant | 0.518 Ka relative to the best site of the variant
16 | ATGGCGCGTTTTGCTAAAT | 0.334 Ka relative to the best site of the variant | 0.577 Ka relative to the best site of the variant | 0.685 Ka relative to the best site of the variant | 0.973 Ka relative to the best site of the variant | 0.415 Ka relative to the best site of the variant
